HCMV antiviral: inhibitors of human cytomegalovirus; HFF cells, HCMV-luciferase reporter, 72 h; active compounds read low; activity change, negative = inhibition, % at 57.5 µM; 410,000 tested, 4.5% active; in the data active = activity change below about -60%; inconclusive = no clear call, values can overlap the other calls; inactive = above about -39%; also: % is scaled to controls: 0 for no effect and ±100 for the full control effect
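Luciferase read-out from HCMV-luciferase-infected HFFs (MOI 1 PFU/cell) 72 h post infection at 37C; compounds added after 16 h cell attachment; activity normalized between buffer-only basal and Salinomycin (10uM) inhibitor controls.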
Pf growth 48h: P. falciparum growth inhibition at 48 hours (one generation); Potency, µM (top dose mostly 28.7 µM), inactives show at the highest dose activity change, negative = inhibition, usual class: inhibitors; 310,000 tested, 5.9% active; P. falciparum luciferase growth in erythrocytes, 48 h; also: potency is read from the fitted curve at half-maximal effect; % is scaled to controls: 0 for no effect and ±100 for the full control effect
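Cell-based growth assay: transgenic P. falciparum expressing firefly luciferase, cultured in red cells within RPMI 1640 containing 0.5% w/v Albumax, 24 mM bicarbonate and gentamycin. A drop in luciferase activity indicates inhibition.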
HCV inhibitor: HCV inhibition; Huh7.5.1 HCVcc-Cre infection, luciferase reporter, 44 h; Potency, µM (highest dose often 41.8 µM), for the others: at the highest dose activity change, negative = inhibition, hits mostly inhibitors; 340,000 tested, 3.4% active; AID 651820; also: potency is read from the fitted curve at half-maximal effect; % is scaled to controls: 0 for no effect and ±100 for the full control effect
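After 44 h co-culture of compound, cells and HCVcc-Cre (~0.5 moi), substrate is added for 15 min at room temperature and luciferase measured over 15 sec. Cells were seeded at 1,000/well and pre-cultured 4 h.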
Pf growth 96h: inhibits malaria parasite growth, 96 h | P. falciparum luciferase reporter growth, 96 h | Potency, µM (titrated, usually from 28.7 µM), for inactives: at the highest dose activity change, negative = inhibition, usual class: inhibitors | 320,000 tested, 6.9% active; also: potency is read from the fitted curve at half-maximal effect; % is scaled to controls: 0 for no effect and ±100 for the full control effect
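Parasite growth measured via integrated firefly luciferase reporter in P. falciparum. Infected erythrocytes at 2% hematocrit, 0.05% parasitemia final were treated 96 hours at 37 C under 5% CO2, and luminescence was read.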
Shiga toxin inh: blocks Shiga toxin action in Vero cells. inhibition, % at 38.7 µM. 290,000 tested, 9.2% active. Vero cells, Shiga toxin protein synthesis inhibition reporter. AID 2315; in the data active = inhibition mostly above about 28%, no sharp cut-off; inactive = mostly below about 43%; also: 0% is about no effect
CHX counter: affects cycloheximide protein synthesis inhibition readout, counter-screen | cell reporter, cycloheximide protein synthesis inhibition counterscreen | max response, % | AID 2314 | 300,000 tested, 12% active; in the data active = max response mostly above about 13%, no sharp cut-off; inactive = mostly below about 14%; also: read at 38.3 µM for the half of the compounds with a filed dose; 0% is about no effect
An asterisk follows results filed as active; [ ] = dose if it differs, or a comment. The list is not random: actives were taken first. Their share in the collection is about 21%. Unless noted, calls follow the shape of the dose curve; as a rule, active = well fitted inhibition curve with a large enough effect; inconclusive = small, poorly fitted or top-dose-only effect, or another doubt; inactive = no such curve, though single readings can be large or run the other way.

`COC(=O)c1cc2sc(Cl)cc2n1CC(=O)N1CCCc2ccccc21` gave Pf growth 48h 10µM*, HCV inhibitor -9%, Pf growth 96h 21%, Shiga toxin inh -2 and CHX counter -3.
CCc1ccc(CNc2ncc(-c3cccc(OC)c3)n2C)cc1 was read as HCMV antiviral -36.
Screening CC(C)CCNC(=O)c1ccc(-c2ccccc2)cc1 returned Pf growth 48h 40%, Pf growth 96h 93%, Shiga toxin inh 84* and CHX counter 36*.
Cc1noc(C)c1S(=O)(=O)N1CCCC(C(=O)NCCc2ccc(Cl)cc2)C1 (stereo unspecified) was read as HCMV antiviral 37, Pf growth 48h 12µM*, HCV inhibitor inconclusive, Shiga toxin inh 12 and CHX counter 6.
COc1ccc(NC(=O)c2c(N)c(C(=O)c3ccc(OC)cc3)n3ccccc23)cc1 was read as HCMV antiviral -17.
`CCCC(=NC(C)CC)C1=C(O)CC(c2ccccc2)CC1=O` (stereo unspecified) gave HCMV antiviral 7, Pf growth 48h 2.9µM*, HCV inhibitor -5%, Pf growth 96h inconclusive, Shiga toxin inh -5 and CHX counter 1.
COc1ccc(CNc2ccncc2)c(OC)c1OC was read as HCMV antiviral -9 and HCV inhibitor 4%.
`CC(Cc1ccccc1)N1C(=O)c2ccccc2C1=O` (stereo unspecified) gave HCMV antiviral -29, Pf growth 48h 2%, HCV inhibitor 5%, Pf growth 96h -4%, Shiga toxin inh 49* and CHX counter 22*.
Screening CCCCn1c(N)c(N(CCOC)C(=O)c2cc(-c3ccc(C)cc3)nc3ccccc23)c(=O)[nH]c1=O returned HCMV antiviral -29, Pf growth 48h inconclusive, HCV inhibitor 11% and Pf growth 96h 12µM*.
Screening Fc1ccc(OCCCCCn2ccnc2)cc1 returned HCMV antiviral -26, Pf growth 48h -24%, HCV inhibitor inconclusive, Pf growth 96h 4.1µM*, Shiga toxin inh -13 and CHX counter -2.
Screening COc1ccc2c(c1)CCc1c(C(=O)Nc3c(C)nn(Cc4ccccc4C)c3C)noc1-2 returned HCMV antiviral -66*.
`CCOc1ccccc1N=CC1=C(O)CC(c2ccccc2)CC1=O` (stereo unspecified) gave HCMV antiviral -7, Pf growth 48h 5%, HCV inhibitor 1%, Pf growth 96h -26%, Shiga toxin inh 2 and CHX counter -1.
For COc1ccc(NC(=O)C(=O)NCCc2ccccc2)cc1OC the results were HCMV antiviral -64*.
Screening COc1ccc(N2CCN(C(=O)C3CCN(S(=O)(=O)c4cnc[nH]4)CC3)CC2)cc1 returned HCMV antiviral 8.
For COc1ccc(NS(=O)(=O)c2cccc(C(=O)N3CCN(S(=O)(=O)c4ccccc4)CC3)c2)cc1 the results were HCMV antiviral 17 and HCV inhibitor 10µM*.
Cc1cc(NC(=O)CSCc2ccccc2)no1 was read as HCMV antiviral 21, Pf growth 48h 8%[5.75 µM], HCV inhibitor 5%, Pf growth 96h 4%, Shiga toxin inh -4 and CHX counter 1.
COCCNC(=O)c1c[nH]c2ccc(S(=O)(=O)Nc3ccc(F)cc3F)cc2c1=O was read as HCMV antiviral -21, Pf growth 48h 0%, HCV inhibitor 3%, Pf growth 96h 0%, Shiga toxin inh -10 and CHX counter 15*.
Screening N#Cc1c(N2CCSCC2)nsc1-c1ccccc1Cl returned HCMV antiviral 74, Pf growth 48h inconclusive, HCV inhibitor 12%, Pf growth 96h inconclusive, Shiga toxin inh 43 and CHX counter 29*.
`COc1ccc(CN2CC(=O)N3[C@H]4c5ccccc5OC[C@@H]4[C@H](c4ccccc4)[C@]3(C)C2=O)cc1` gave HCMV antiviral -22, Pf growth 48h 9.3µM*, HCV inhibitor inconclusive and Pf growth 96h inconclusive.
For Cc1ccccc1CNCc1c(C(=O)O)c(C)n(Cc2ccc(F)cc2Cl)c1C the results were HCMV antiviral 3.
For Cc1ccc2c(=O)cc(C(=O)Nc3ccc(S(=O)(=O)N(C)Cc4ccccc4)cc3)oc2c1 the results were HCMV antiviral -16.
Screening CCN(CC)S(=O)(=O)c1ccc(-c2nnc(SCC(=O)c3ccc(OC)cc3)o2)cc1 returned HCMV antiviral -33, Pf growth 48h -1%, HCV inhibitor -9%, Pf growth 96h 4%, Shiga toxin inh -26 and CHX counter -4.
Screening CCC(=O)N1CCc2cc(Br)cc(S(=O)(=O)N3CCCC(C(=O)NCc4ccccc4)C3)c21 (stereo unspecified) returned HCMV antiviral -19.
`CCOc1ccc(NC(=O)c2ccccn2)cc1` gave HCMV antiviral inconclusive, Pf growth 48h -42%, HCV inhibitor 2%, Pf growth 96h -33%, Shiga toxin inh -15 and CHX counter 7.
For CN=C1C=CC(=C(c2ccc(N(C)C)cc2)c2ccc(N(C)C)cc2)C=C1 the results were Pf growth 48h 0.21µM* and Pf growth 96h 1.1µM*.
CC(C)(C)c1ccc(S(=O)(=O)N2CCN(c3ncccn3)CC2)cc1 was read as HCMV antiviral -15, Pf growth 48h inconclusive, HCV inhibitor 15%, Pf growth 96h 5%, Shiga toxin inh -10 and CHX counter 0.
`COC(=O)[C@@]1(Cc2ccc(OC)cc2)[C@H]2c3cc(C(=O)N(C)C)n(Cc4ccc(OC(F)(F)F)cc4)c3C[C@H]2CN1C(=O)c1ccccc1` gave Pf growth 48h inconclusive, HCV inhibitor inconclusive, Pf growth 96h 3.3µM*, Shiga toxin inh -14 and CHX counter -2.
`CC(=O)Nc1ccc(N/C(=N\S(=O)(=O)c2ccccc2)c2ccccc2)cc1` gave HCMV antiviral 104, Pf growth 48h -6%, HCV inhibitor 7%, Pf growth 96h inconclusive, Shiga toxin inh -12 and CHX counter 1.
COc1cccc(NC(=O)Nc2cc(-c3cn4cccnc4n3)ccc2C)c1 was read as HCMV antiviral 7.
For COc1ccc(-n2c(=O)c3sc4ccccc4c3n(Cc3ccccc3)c2=O)cc1 the results were HCMV antiviral -8.
`COc1ccccc1NS(=O)(=O)c1cccc(NC(=O)Nc2ccc(Cl)cc2)c1` gave HCMV antiviral -85*, Pf growth 48h inconclusive, HCV inhibitor inconclusive, Pf growth 96h 10µM*, Shiga toxin inh 22 and CHX counter 1.

Screens: PubChem BioAssay, National Center for Advancing Translational Sciences (NCATS)
